# VDR inhibitor: inhibitors of human vitamin D receptor; VDR-SRC2-3 peptide fluorescence polarization, 2 h; Potency, µM, for the others: max response, negative = inhibition, hits mostly inhibitors; 400,000 tested, 0.93% active; AID 504847
#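 The screen uses fluorescence polarization to detect compounds that interfere with recruitment of the SRC2-3 coactivator peptide to VDR; plates are read after 2 h at room temperature.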
# Tau fluor cs: counter-screen for tau fibril formation inhibitors; tau K18 P301L Alexa594 fluorescence, heparin fibrillization; Potency, µM (titrated, usually from 57.7 µM), without a hit: at the highest dose activity change, negative = decrease; 280,000 tested, 0.93% active; AID 1463; note: nearly all actives have a fitted effect of over 55% in size
#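 Human tau K18 P301L (15 uM unlabeled, 0.24 uM Alexa 594-labeled) in 100 mM sodium acetate pH 7 with 20 uM heparin, 6 hr at 37 C. ThT 30 uM added, 1 hr ambient; Alexa 594 FP and total fluorescence read at 555/632 nm.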
# Sfp PPTase inh: inhibitors of Bacillus subtilis Sfp phosphopantetheinyl transferase; Q9F4F7; Biochemical Sfp PPTase activity, qHTS; Potency, µM, for inactives: largest response in the series, negative = inhibition, actives largely listed as inhibitors; 310,000 tested, 3.5% active; AID 1490;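 note: the enzyme is Sfp with the accession as filed and its product quenches rhodamine fluorescence; 0% = enzyme reaction without inhibitor and -100% = no enzyme wells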
#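 Compounds were incubated with enzyme (final 15 nM) for 15 min at room temperature before substrate addition started the reaction. Fluorescence at 525 nm excitation, 598 nm emission was recorded immediately and after 30 minutes.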
# PLK1 PBD inh: blocks phosphopeptide binding to human PLK1 polo-box domain | P53350 | Plk1 PBD binding of FITC phosphopeptide, fluorescence polarization | Potency, µM, for the others: max response, negative = inhibition, hits mostly inhibitors | 360,000 tested, 2.8% active | AID 720504; note: series mostly up to about 57 µM; nearly all actives have a fitted effect of over 65% in size
# Target sequence (P53350 whole entry, looked up, the tested form may be a part): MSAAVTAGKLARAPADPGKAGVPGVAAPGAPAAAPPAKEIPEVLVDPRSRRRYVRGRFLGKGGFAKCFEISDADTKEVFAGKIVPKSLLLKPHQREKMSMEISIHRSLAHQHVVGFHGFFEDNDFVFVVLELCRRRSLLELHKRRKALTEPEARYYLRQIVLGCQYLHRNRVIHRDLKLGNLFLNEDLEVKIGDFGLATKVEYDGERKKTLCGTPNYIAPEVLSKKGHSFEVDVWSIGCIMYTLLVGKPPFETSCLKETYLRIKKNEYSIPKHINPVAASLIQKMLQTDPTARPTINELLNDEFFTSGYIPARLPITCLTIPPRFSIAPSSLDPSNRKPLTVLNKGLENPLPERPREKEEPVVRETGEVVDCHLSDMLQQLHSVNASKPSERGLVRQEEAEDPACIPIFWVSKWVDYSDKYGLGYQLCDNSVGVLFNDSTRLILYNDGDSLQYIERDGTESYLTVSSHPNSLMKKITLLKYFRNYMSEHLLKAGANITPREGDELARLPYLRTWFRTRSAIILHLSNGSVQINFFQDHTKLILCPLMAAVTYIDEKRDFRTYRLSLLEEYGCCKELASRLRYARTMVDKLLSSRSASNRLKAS
# Tau ThT inhib: tau fibrillization inhibition (ThT binding); recombinant tau K18 P301L (four-repeat tau fragment), heparin-induced fibrillization, ThT fluorescence; Potency, µM (doses to about 57.4 µM), without a hit: at the top dose activity, negative = inhibition, most hits filed as inhibitors; 270,000 tested, 2.1% active; note: nearly all actives have a fitted effect of over 55% in size
#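 Recombinant human tau K18 fragment […] carrying P301L, 15 uM unlabeled plus 0.24 uM Alexa 594-labeled, was fibrillized with 20 uM heparin in 100 mM sodium acetate pH 7 for 6 hr at 37 C; 30 uM ThT fluorescence read after 1 hr.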
# Tau FP inhib: tau fibrillization inhibition (FP). P10636. K18 P301L tau heparin fibrillization, Alexa594 FP, 6 h. Potency, µM (highest dose often 57.7 µM), inactives show top-dose activity, negative = inhibition, actives largely listed as inhibitors. 280,000 tested, 0.39% active. AID 1468; note: nearly all actives have a fitted effect of over 55% in size
#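 Compound effects on tau fibrillization are measured by Alexa 594 fluorescence polarization (ex 555, em 632 nm). K18 P301L tau is used at 15 uM with 0.24 uM labeled tracer, and 20 uM heparin induces aggregation over 6 hr at 37 C.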
# * marks the source's active call; other numbers are inactive results; ? = inconclusive; / = no result given; [ ] = remark or other dose. Only some compounds are listed: those with a hit (about 6% of all), similar ones and a draw of the others. Calls come from the whole dose curve; as a rule, active = well fitted curve in the direction sought with a large enough effect; inconclusive = small, poorly fitted or top-dose-only effect, or another doubt; inactive = no such curve, though single readings can be large; an effect the other way counts as inactive or inconclusive. Unless noted, % is set by controls: 0 for no effect and ±100 for the full control effect; potency is the fitted concentration of half-maximal effect.
SMILES,VDR inhibitor,Tau fluor cs,Sfp PPTase inh,PLK1 PBD inh,Tau ThT inhib,Tau FP inhib
O=C(CCN1C(=O)COc2ccccc21)NCCN1CCc2ccccc2C1,2%,-9%,-5%,0%,-13%,3%
Cc1cccc(/N=C/c2sc3ccccc3c2O)n1,?,25µM*[fluorescent],12%,-23%,5.6µM*,?
O=C(Nc1sc2c(c1C(=O)O)CCCC2)c1ccc(F)cc1,12%,/,13%,-6%,/,/
O=C(CSc1cn(CCNC(=O)c2ccccc2F)c2ccccc12)Nc1ccc(F)cc1,1%,?,/,/,-20%,-13%
CCOC(=O)c1ccc(NC(=O)C(=O)NCCc2ccc(OC)cc2)cc1,16%,-11%,17%,-5%,?,-10%
COc1ccc(-c2csc(NC(=O)CSCc3c(C)noc3C)n2)c(OC)c1,-20%,/,/,-6%,/,/
CCc1nc(N)c(C#N)c(-c2ccco2)c1C,-14%,-8%,12%,-8%,-8%,-1%
O=C(OCC(=O)N1CCc2ccccc21)c1cncc(Br)c1,7%,-14%,-11%,-11%,?,-8%
Cn1nc(-c2ccc(Cl)cc2)cc1NC(=O)Nc1ccccc1,13%,?,0%,-2%,14%,?
CCOC(=O)c1ccc(CN(Cc2ccc(F)cc2)S(=O)(=O)c2cc(C(=O)Nc3cccc(C(F)(F)F)c3)ccc2F)cc1,-5%,0%,/,/,7%,14µM*
Cc1ccc(-c2c(CN3CCN(c4cc(Cl)ccc4C)CC3)csc2C)cc1,5%,-5%,/,/,-7%,2%
COc1ccc(Nc2nc(Nc3ccc(OC)cc3OC)nc(N3CCN(C)CC3)n2)c(OC)c1,-15%,10µM*[quencher],?,-7%,?,?
COc1ccc(-n2c(SCC(=O)NCc3ccc(F)cc3)nc3c([nH]c4ccccc43)c2=O)cc1,14%,-14%,/,/,10%,-1%
CCCCn1c(SCC(=O)NC(C)CC)nc2ccc(N3CCOCC3)cc2c1=O (stereo not drawn),-17%,?,56µM*,-2%,?,-8%
CC(C)(CNC(=O)c1cccc(S(=O)(=O)Nc2ccc(SC(F)F)cc2)c1)N1CCOCC1,-24%,/,/,13µM*,/,/
CCOc1ccc2c(c1)c(=O)c(C(=O)c1ccc(C)cc1)cn2Cc1ccccc1OC,-7%,-28%,/,/,?,6%
CN1CCc2c(sc3nc(NN)n(-c4ccc(Cl)cc4)c(=O)c23)C1,-9%,/,-18%,-16%,/,/
COC(=O)/C=C/c1ccc(C(=O)NCC(=O)N[C@@H](CCC(=O)OC)C(=O)N[C@@H](CC(C)C)C(N)=O)cc1,-3%,0%,18%,/,1%,-1%
O=c1cc(CN2CCN(c3ccc(O)cc3)CC2)nc2scc(-c3ccccc3)n12,-12%,-7%,56µM*,-14%,-12%,6%
CCN(CC)CCn1c(NCc2cc(OC)ccc2OC)nc2ccccc21,?,-5%,0%,27µM*,-2%,5%
Cc1ccc(N/C=C/c2onc(C)c2[N+](=O)[O-])cc1,-27%,-24%,8%,1%,0.63µM*,6%
Cc1nc(-c2ccc(NC(=O)/C=C\C(=O)O)cc2)cs1,-4%,-9%,11%,21µM*,-15%,-3%
COCCCN(C(=S)Nc1cc(Cl)cc(Cl)c1)C(C)c1ccncc1 (stereo not drawn),?,-18%,25µM*,21µM*,-7%,-5%
Clc1ccc(OCc2nn3c(C4CCCCC4)nnc3s2)cc1,?,3%,20µM*,21µM*,-2%,9%
O=C(Nc1nc(-c2ccccc2)cs1)c1ccc(N2CCOCC2)c([N+](=O)[O-])c1,-12%,?,6%,3%,8.9µM*,5%
SMILES,VDR inhibitor,Tau fluor cs,Sfp PPTase inh,PLK1 PBD inh,Tau ThT inhib,Tau FP inhib
FC(F)(F)c1ccc(C2[C@H]3CN(Cc4cccnc4)[C@H](c4ccccc4)C34CC2(c2cccnc2)C4)cc1 (stereo partly drawn),?,-1%,35µM*,-5%,1%,2%
CN(C)c1ncc2nc(-c3cc(F)cc(F)c3)c(=O)n(CCc3ccccc3)c2n1,-3%,/,-19%,/,/,/
CCOc1cc(C(c2c(O)nc(SC)[nH]c2=O)c2c(O)nc(SC)[nH]c2=O)ccc1O,?,/,/,12µM*,/,/
CCOC(=O)N1CCC(N2CCN(Cc3ccc(C)o3)C(CCO)C2)CC1 (stereo not drawn),-27%,-2%,22%,15µM*,-6%,-1%
COc1cc(NC(=O)c2ccc(Cl)cc2)c(OC)cc1NC(=O)CN1CCOCC1,5%,-13%,-1%,-5%,?,14%
O=C(N/N=C/c1ccc(N2CCOCC2)c([N+](=O)[O-])c1)c1ccc(F)cc1,11%,-29%,7%,-3%,11µM*,9%
CCCNC(=O)C1(C)CCCN(Cc2ccc(C(F)(F)F)cc2)C1 (stereo not drawn),/,/,/,-2%,/,/
Cc1ccc2[nH]cc(C(=O)CN3CCN(C)CC3)c2c1,-2%,2%,-1%,-8%,-1%,2%
O=C(COC(=O)/C=C/c1ccccc1)NC1CCCCC1,-8%,/,/,5%,/,/
COC(=O)c1ccc(N=Nc2ccccc2)cc1,5%,-10%,11%,5%,14µM*,-1%
O=C(c1ccc(=O)[nH]c1)N(c1ccccc1)C(CCc1ccccc1)c1nc2ccccc2[nH]1 (stereo not drawn),/,/,/,-1%,/,/
CC(C)CCOP(=O)(c1ccc(N(C)C)cc1)C(O)c1ccccn1 (stereo not drawn),-8%,5%,-2%,-15%,-5%,1%
Cc1ccc(NC(=O)CSc2nnc(C3CC3)n2C)cc1S(=O)(=O)N1CCCCC1,0%,/,/,2%,/,/
Cn1nc(-c2ccccc2)cc1NC(=O)Nc1ccc(C(C)(C)C)cc1,-5%,13µM*[quencher],25%,-5%,0%,28µM*
Cc1ccc(NC(=O)C2Cc3ccccc3N2C(=O)c2ccccc2)cc1Cl (stereo not drawn),8%,-15%,/,/,-4%,-5%
CCc1ccc(C2CC(=O)c3c([nH]c(C(=O)OCCOc4ccccc4)c3C)C2)cc1 (stereo not drawn),-25%,-5%,/,/,3%,-6%
COc1ccc(Br)c(Cn2c(C)c(C(=O)NCCC#N)sc2=O)c1,/,/,/,-3%,/,/
Oc1cc2ccccc2cc1-c1n[nH]c(=S)o1,?,-13%,-13%,12µM*,?,4%
CC(=O)Nc1cccc(NC(=O)c2ccc(C(=O)Nc3cccc(NC(C)=O)c3)nc2)c1,-13%,-20%,15%,-10%,-15%,2%

# Compound activity deposited in PubChem BioAssay by National Center for Advancing Translational Sciences (NCATS).
